According to PubChem BioAssay:
Active and inactive are the calls of the source.

Legend:
[1] = A549 cell viability effects, profiling panel, calcein-AM fluorescence, 48 h, basal (AID 1162); settings: higher = more signal
[2] = adipocyte viability effects, profiling panel, cell-based, 3T3-L1 adipocytes, calcein-AM fluorescence, 48 h, basal (AID 1163); settings: 3T3-L1 adipocytes viability, higher = more signal
[3] = HepG2 cell viability effects, profiling panel, calcein-AM fluorescence, 48 h, basal (AID 1164); settings: higher = more signal
[4] = MM1S cell viability effects, profiling panel, calcein-AM fluorescence, 48 h, basal (AID 1165); settings: higher = more signal;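 note: viability of MM1S multiple myeloma cells under basal unstimulated conditions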
[5] = basal RPMI8226 viability, no added stimulus, profiling panel, cell-based, calcein-AM fluorescence, 48 h, PK04 Diversity Set (AID 1166); settings: RPMI8226 myeloma viability, higher = more signal;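 note: cells grown under basal conditions without added stimulus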
[6] = basal HepG2 mitochondrial membrane potential changes, profiling panel, cell-based, JC-1 fluorescence, 24 h, 100 nL compound (AID 1167); settings: higher = more signal
[7] = basal 3T3-L1 adipocyte mitochondrial potential changes, profiling panel, cell-based, JC-1 fluorescence, 3T3-L1 adipocytes, 24 h, 100 nL compound (AID 1168); settings: JC-1 mitochondrial fluorescence, higher = more signal, called active from +8 up or from −8 down
[8] = basal RPMI8226 mitochondrial membrane potential changes, profiling panel, cell-based, JC-1 fluorescence, 24 h, 100 nL compound (AID 1169); settings: RPMI8226 myeloma, JC-1 mitochondrial potential fluorescence, higher = more signal
[9] = basal MM1S mitochondrial membrane potential changes, profiling panel, cell-based, JC-1 fluorescence, 24 h, 100 nL compound (AID 1170); settings: higher = more signal
[10] = A549 lung cancer cell viability effects, profiling panel, resazurin fluorescence, 24 h, PK04 Diversity Set (AID 1171); settings: higher = more signal, called active from +8 up or from −8 down
Note: test concentration not given here.

| SMILES | z-score [1] | z-score [2] | z-score [3] | z-score [4] | z-score [5] | z-score [6] | z-score [7] | z-score [8] | z-score [9] | z-score [10] |
| --- | --- | --- | --- | --- | --- | --- | --- | --- | --- | --- |
| CC(C)[C@H](NC(=O)OC(C)(C)C)[C@@H](O)CC(=O)C(C)(C)C | -0.0305 | -1.02 | 0.483 | 0.514 | -0.0779 | 0.136 | -0.148 (inactive) | -0.988 | -1.13 | -0.242 (inactive) |
| CCOC(=O)CCN1C(=O)[C@H]2[C@H]3[C@H](O)[C@H](O)CC(=O)[C@@H]3CC[C@H]2C1=O | -0.856 | 0.314 | -0.0609 | -0.885 | 0.456 | -0.385 | -0.368 (inactive) | -0.798 | 0.325 | 0.699 (inactive) |
| COc1cccc([C@H]2Oc3ccc(OC)cc3C(=NOCC[C@@H]3C=C[C@H](OC(C)=O)[C@@H](COC(C)=O)O3)[C@@H]2O)c1 | -0.34 | -0.542 | -0.744 | 0.445 | -1.19 | -1.28 | -1.16 (inactive) | -0.209 | -1.04 | -0.945 (inactive) |
| CON=C(C)CCN1CCc2nc(-c3ccccc3)c(-c3ccccc3)cc2C1 | -0.119 | 0.728 | 0.0133 | -2.98 | -1.5 | 1.03 | -0.144 (inactive) | -0.0566 | 0.446 | 1.73 (inactive) |
| CC(C)=CCCC(C)=CCON=C1[C@H]2CCn3c(=O)n(-c4ccccc4)c(=O)n3[C@H]2[C@H](O)[C@@H]2O[C@H]12 | -0.603 | -0.141 | -0.838 | -2.89 | -1.47 | -1.07 | -0.462 (inactive) | -0.247 | -1.81 | -1.33 (inactive) |
| COc1ccc(O[C@H]2C=C[C@@H](c3ccccc3)O[C@@H]2CO)cc1 | 0.109 | 0.0705 | -0.27 | -0.307 | -0.0698 | 0.194 | -0.637 (inactive) | 0.362 | -0.42 | -0.521 (inactive) |
| C#CCCCON=C1[C@H]2CCn3c(=O)n([C@@H](CC)c4ccccc4)c(=O)n3[C@H]2[C@H](O)[C@@H]2O[C@H]12 | 0.0523 | 0.44 | -0.129 | -1.77 | -0.0952 | -0.696 | 0.123 (inactive) | -0.547 | -0.662 | 0.43 (inactive) |
| Cc1ccc2[nH]c3nc(CCCn4ccnc4-c4ccccc4)nnc3c2c1 | 0.0515 | 0.339 | -0.18 | 1.05 | 0.392 | -0.807 | 1.1 (inactive) | 0.738 | -0.867 | 0.384 (inactive) |
| CO[C@@H]1COC(=O)CC=C[C@H](C)[C@H](OC)COC(=O)[C@@H]2CCCN2C(=O)CC=C[C@H]1C | -0.125 | 0.846 | -0.138 | 0.0805 | -0.822 | 1.07 | 0.332 (inactive) | 0.114 | 1.03 | -0.541 (inactive) |
| CO[C@H]1COC(=O)[C@H](CCSC)NC(=O)CC=C[C@@H](C)[C@H](OC)COC(=O)[C@@H](OCc2ccccc2)C=C[C@@H]1C | -0.843 | -0.161 | -1.1 | -0.0051 | 0.241 | 0.247 | -1.75 (inactive) | 0.759 | -0.491 | 0.886 (inactive) |
| CC(CCN1CCCCc2nc(C)c(C)cc21)=NO[C@H](C)c1cn([C@@H]2COC[C@H]2O)nn1 | 0.368 | -0.807 | 0.251 | 0.287 | 0.0323 | 0.0457 | 0.229 (inactive) | 1.18 | -0.992 | -0.454 (inactive) |
| CC(C)CN1CCc2nc(-c3ccccc3)c3c(c2C1)CO[C@@H](C)C3 | 1.2 | -0.274 | 0.0114 | 0.639 | -0.409 | 0.462 | 0.0658 (inactive) | -0.0878 | 0.708 | -0.139 (inactive) |
| COc1ccc(COC(=O)NN=C2C[C@@H](O)[C@@H](O)[C@@H]3[C@@H]4C(=O)N([C@@H](C)c5ccccc5)C(=O)[C@@H]4CC[C@H]23)cc1 | -0.0502 | 0.155 | -0.791 | 0.145 | -0.486 | -0.888 | -0.653 (inactive) | -0.0767 | 0.493 | 0.541 (inactive) |
| COc1ccc(O[C@H]2C=C[C@@H](c3ccccc3)O[C@@H]2COC(=O)NCc2cccc3ccccc23)cc1 | 0.152 | 0.0831 | -0.833 | -1.23 | -0.0376 | 0.194 | -0.351 (inactive) | 0.396 | -0.225 | 0.618 (inactive) |
| O=C(NCCC[N+]1=CC=NC1c1ccccc1)N1CCCc2nc(-c3ccc(Br)cc3)ccc21 (stereo not given) | 0.478 | -1.13 | -0.598 | -2.52 | -0.77 | 1.13 | -0.141 (inactive) | 0.184 | -0.404 | 0.811 (inactive) |
| CC(C)CON=C1[C@H]2CCn3c(=O)n(C)c(=O)n3[C@H]2[C@H](O)[C@@H]2O[C@H]12 | 0.543 | 0.632 | 0.361 | 0.191 | -0.441 | -0.383 | -0.444 (inactive) | -0.581 | 0.0994 | -0.143 (inactive) |

| SMILES | z-score [1] | z-score [2] | z-score [3] | z-score [4] | z-score [5] | z-score [6] | z-score [7] | z-score [8] | z-score [9] | z-score [10] |
| --- | --- | --- | --- | --- | --- | --- | --- | --- | --- | --- |
| O=C1CCCC=C1C(O)COCc1ccccc1 (stereo not given) | 0.384 | -1.41 | -1.13 | -0.265 | 0.729 | -0.143 | -0.649 (inactive) | 0.728 | -0.0651 | 0.0235 (inactive) |
| COC(=O)[C@H](C)NC(=O)CCC1CC(OC(=O)NCc2cccc3ccccc23)CC2(CCCC(COC(=O)NCc3ccccc3)O2)O1 (stereo not given in full) | 0.217 | 0.2 | -0.653 | 0.621 | 0.769 | 1.46 | 0.818 (inactive) | 0.662 | -0.845 | 2.64 (inactive) |
| CCOC(=O)CCN1C(=O)[C@H]2[C@@H]3C(=CC[C@H]2C1=O)C(=O)[C@H]1O[C@H]1[C@H]3O | 0.762 | 0.453 | -0.564 | -3.19 | -3.72 | -1.23 | 0.501 (inactive) | -1.1 | -2.74 | -0.899 (inactive) |
| CCN1C(=O)[C@H]2[C@H]3[C@H](O)[C@H](O)CC(=NO[C@@H](C)c4cc(-c5c(C)cc(C)cc5C)no4)[C@@H]3CC[C@H]2C1=O | 0.165 | 0.335 | -0.401 | -0.807 | -1.14 | -1.38 | -3.4 (inactive) | 0.473 | -0.176 | 0.296 (inactive) |
| C=CC[C@@H]1C=C[C@H](ON=CC[C@@H]2C=C[C@H](OC(C)=O)[C@@H](COC(C)=O)O2)[C@@H](CO)O1 | 0.452 | -0.5 | 0.347 | 0.114 | -0.445 | 0.169 | -0.01 (inactive) | -0.131 | -0.838 | -0.286 (inactive) |
| CON=C1c2cc(OC)ccc2O[C@H](c2cccc(OC)c2)[C@H]1O | 0.744 | 0.448 | -0.743 | -0.416 | 0.53 | 0.181 | -0.672 (inactive) | -0.0443 | 1.39 | -0.124 (inactive) |
| CC(C)=CCCC(C)=CCON=C1C[C@@H](O)[C@@H](O)[C@@H]2[C@@H]3C(=O)N(C4CCCCC4)C(=O)[C@@H]3CC[C@H]12 | -0.529 | -0.735 | -0.0977 | -2.9 | -0.201 | -1.47 | -0.444 (inactive) | -0.467 | -1.4 | -0.587 (inactive) |
| CC(=O)OC[C@H]1O[C@@H](ON=C(C)CCN2CCCCc3nc(C)c(C)cc32)[C@H](OC(C)=O)[C@@H](OC(C)=O)[C@@H]1OC(C)=O | -1.33 | 1.58 | -0.716 | 0.224 | -2.19 | 0.203 | 0.327 (inactive) | -0.832 | -0.411 | -0.101 (inactive) |
| CC(C)=NOC(C)CN1CCCCc2nc(C)c(C)cc21 (stereo not given) | 0.0529 | -0.047 | -0.018 | -0.3 | -0.637 | -0.792 | -0.78 (inactive) | -0.633 | 0.354 | -0.585 (inactive) |
| CC(C)=NOC(C)CN1CCCc2nc(C)c(C)cc21 (stereo not given) | 0.755 | -0.588 | 0.272 | -0.237 | 0.0977 | 0.0197 | -0.24 (inactive) | -0.416 | 0.226 | -0.373 (inactive) |
| COc1ccc(-c2cnnc(CCCn3ccnc3-c3ccccc3)n2)cc1 | -0.98 | 1.02 | -1.28 | -1.82 | -2.55 | -1.5 | -0.876 (inactive) | -0.87 | -0.543 | -3.49 (inactive) |
| C[C@@H]1CC[C@@H](C(=O)O)N[C@H]1c1cccc(N2CCOCC2)c1 | 1.03 | -0.219 | 0.0881 | 0.401 | 1.07 | 1.66 | 0.631 (inactive) | -0.157 | -0.144 | 0.148 (inactive) |
| CO[C@@H](C(C)C)[C@@H](C)C1OC(=O)CC1O (stereo not given in full) | -0.729 | -0.121 | -0.349 | 0.534 | -0.908 | -0.518 | -0.419 (inactive) | -0.147 | -0.0891 | -0.196 (inactive) |
| CCOC(=O)[C@H](Cc1ccccc1)NC(=O)CCC1CC(OC(=O)NCc2cccc3ccccc23)CC2(CCCC(COC(=O)NCc3ccc4c(c3)OCO4)O2)O1 (stereo not given in full) | 0.664 | -0.171 | 0.78 | 0.505 | -1.48 | 0.561 | 0.953 (inactive) | -0.675 | -0.239 | -0.269 (inactive) |
| CC1(C)O[C@H]2OC([C@H](O)CON3C(=O)c4ccccc4C3=O)[C@H](O)[C@H]2O1 (stereo not given in full) | 0.23 | 0.0217 | 0.0029 | -0.963 | -0.486 | -0.249 | -0.143 (inactive) | -0.484 | 0.658 | 0.368 (inactive) |
